Experimental findings from PubChem BioAssay (NCATS) are described below.

Assay [1] can be described thus: qHTS drug screen for cell cycle checkpoint inhibitors in PARPi-resistant BRCA-mutant ovarian cancer cell lines. (AID 1963452). The following applies: PEO1/OlaR viability, CellTiter-Glo luminescence, 96 h, stronger effect = lower value. In short, it runs like this: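 PEO1, PEO4 and PEO1/OlaR ovarian cancer cells, 600 per well, exposed 96 h at 37C to a dilution series. Viability read by CellTiter-Glo luminescence, normalized to DMSO and empty wells; activity summarized as Z-AUC.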

In the next assay the test system is 7G8. As to the kind of experiment: qHTS profiling for inhibitors of Plasmodium falciparum proliferation (AID 504749; active = well fitted inhibition curve with a large enough effect; also: potency is read from the fitted curve at half-maximal effect; nearly all actives have a fitted effect of over 60% in size). The following applies: P. falciparum in erythrocytes, SYBR Green DNA, 72 h; series mostly up to 28.7 µM. From the text: NIH National Institute of Allergy and Infectious Diseases [NIAID] NIH Chemical Genomics Center [NCGC] MLPCN Grant: None Assay Provider: Xinzhuan Su, NIAID NCGC Assay Overview: Plasmodium falciparum is a virulent malarial parasite that kills 1-2 million people worldwide each year. Transmitted by mosquitoes, the sporozoite form of the parasite enters the blood stream to infect hepatocytes, where they become merozoites that infect red blood cells (erythrocytes). Within erythrocytes, merozoites begin a […] cycle of growth and division, after which the parasite is released to infect new red blood cells. Gametocytes, which form within erythrocytes as well, circulate in the bloodstream and are ingested by the mosquito, thereby completing the life cycle. To profile malarial isolates for differential chemical responses and to identify inhibitors of malarial growth, an assay that measures P. falciparum growth and replication within erythrocytes was employed. This assay uses a DNA binding fluorescent dye (SYBR Green) to detect parasite DNA following cell lysis. Because mature erythrocytes lack DNA, only Plasmodium-derived DNA is detected.
NCGC Assay Protocol Summary: The SYBR Green viability assay was adapted from a method described previously (Plouffe et al., 2008). For screening 3 ul culture medium was dispensed into 1536 well black clear bottom plates (Aurora Biotechnologies) using a Multidrop Combi (Thermo Fisher Scientific Inc.), 23 nL compounds in DMSO were added by a pin tool (Kalypsys), and 5 ul of erythrocytes infected with P. falciparum (0.3% parasitemia, 2.5% hematocrit final concentration) were added. The plates were incubated at 37 C in a humidified incubator in 5% CO2 for 72 h, and 2 ul lysis buffer (20 mM Tris HCl, 10 mM EDTA, 0.16% saponin, 1.6% triton X, 10X SYBR Green I supplied as 10,000X […] by Invitrogen) was added to each well. The plates were mixed for 25 sec with gentle shaking and incubated overnight at room temperature in the dark. The following morning, fluorescence intensity at 485(14) nm excitation and 535(25) nm emission wavelengths was measured on an EnVision (Perkin Elmer) plate reader. Plate reads were normalized relative to the control inhibitor (0.29 uM artemisinin) and vehicle (DMSO) wells present on each plate and then corrected by an algorithm using vehicle-only control plates at the beginning and end of the compound plate stack.

Setting [2] is: measured here: PEO1 parental Z-AUC.

Where “and” joins values, the source holds several entries; their conditions need not be identical. Equal values may be shown once. Results filed as inconclusive are left out. Calls of active or inactive are those of the source. Unless noted, calls follow the shape of the full dose curve.

Consider `C[C@H](Nc1ncnc2nc[nH]c12)c1cc2cccc(Cl)c2c(=O)n1-c1ccccc1`, for which the Z-AUC in assay [1] is -0.68 (inactive) and -0.929 (inactive); in assay [1] (setting [2]), 0.702 and -0.975; in assay [1] (measured here: PEO4 Z-AUC) it was 0.729 and -0.588.

On to `Nc1nc(OCc2cc(Br)cs2)c2[nH]cnc2n1`, for which the Z-AUC in assay [1] is -0.86 (inactive); in assay [1] (setting [2]), 0.672; in assay [1] (measured here: PEO4 Z-AUC) it was 0.221.

For `CC(C)(CNC(=O)c1cccc(-c2noc(C(F)(F)F)n2)c1)c1coc(-c2ccccc2)n1`, the values for the Z-AUC in assay [1], in assay [1] (setting [2]) and in assay [1] (measured here: PEO4 Z-AUC) were 0.0442 (inactive), 0.732 and 0.975, respectively.

Consider `CC(C)C[C@H](CO)Nc1nc(S[C@@H](C)c2ccccc2)nc2nc(N)sc12`, for which the Z-AUC in assay [1] was -0.387 (inactive); in assay [1] (setting [2]) it was -0.481; in assay [1] (measured here: PEO4 Z-AUC), -0.0726.

`CCNC1(C(N)=O)CCN(c2ncnc3c2nc(-c2ccccc2Cl)n3-c2ccc(Cl)cc2)CC1`: the Z-AUC in assay [1] was 0.84 (inactive); in assay [1] (setting [2]), 0.367; in assay [1] (measured here: PEO4 Z-AUC), 0.247.

For the molecule `COC1CCN(C(=O)c2cc(Cc3n[nH]c(=O)c4ccccc34)ccc2F)CC1`, the Z-AUC in assay [1] was 0.585 (inactive); in assay [1] (setting [2]) it was -0.393; in assay [1] (measured here: PEO4 Z-AUC) it was 0.328.

For `O=c1[nH]c([C@@H]2CCCN2)nc2c1oc1ccc(Cl)cc12`, the Z-AUC in assay [1] is 0.967 (inactive); in assay [1] (setting [2]), 1.19; in assay [1] (measured here: PEO4 Z-AUC), 1.1.

For the molecule `COc1cc2c(cc1OCCCN1CCCC1)N=C(N)C21CCC1`, the Z-AUC in assay [1] is -0.834 (inactive); in assay [1] (setting [2]), -0.0136; in assay [1] (measured here: PEO4 Z-AUC) it was -0.411.

As for `O=C(NCCCNC(=O)c1ccc[nH]c1=O)c1cc(-c2ccccc2)on1`, the Z-AUC in assay [1] was 0.194 (inactive); in assay [1] (setting [2]), 0.0234; in assay [1] (measured here: PEO4 Z-AUC), -0.178.

For the molecule `O=C(Nc1ccnc(NC(=O)C2CC2)c1)c1c(Cl)cccc1Cl`, the values for the Z-AUC in assay [1], in assay [1] (setting [2]) and in assay [1] (measured here: PEO4 Z-AUC) were -1.13 (inactive), -0.966 and -0.923, respectively.

Take `O=C1Nc2nc(-c3c(O)cccc3OCC3CC3)cc([C@@H]3CCCNC3)c2CO1`: the Z-AUC in assay [1] is 0.934 (inactive); in assay [1] (setting [2]), 0.63; in assay [1] (measured here: PEO4 Z-AUC), 0.451.

In the case of `C1=C/COCc2cc(ccc2OCCN2CCCC2)Nc2nccc(n2)-c2cccc(c2)COC/1`, the Z-AUC was -1.05 (inactive) in assay [1], -1.19 in assay [1] (setting [2]) and -0.941 in assay [1] (measured here: PEO4 Z-AUC).

Regarding `C=CC(=O)N1CCC(Oc2cc3c(Nc4ccc(Cl)c(Cl)c4F)ncnc3cc2OC)CC1`, the Z-AUC in assay [1] was -0.983 (inactive); in assay [1] (setting [2]), -1.08; in assay [1] (measured here: PEO4 Z-AUC) it was -0.834.

Take `CC(/C=C/C(=O)NO)=C\[C@@H](C)C(=O)c1ccc(N(C)C)cc1`: the Z-AUC in assay [1] was -0.778 (inactive); in assay [1] (setting [2]), -0.861; in assay [1] (measured here: PEO4 Z-AUC) it was -1.61.

For `CS(=O)(=O)c1ccc(Oc2cc(F)cc(C#N)c2)c2c1[C@H](O)C(F)(F)C2`, the Z-AUC in assay [1] is 1.42 (inactive); in assay [1] (setting [2]), 1.01; in assay [1] (measured here: PEO4 Z-AUC), 0.7.

In the case of `N#Cc1ccnc(Nc2cc(C3CCN(C4COC4)CC3)cc(N3CCC(F)(F)C3)n2)c1`, the Z-AUC is -0.647 (inactive) in assay [1], -0.398 in assay [1] (setting [2]) and 0.109 in assay [1] (measured here: PEO4 Z-AUC).

Turning to `CCC(CC)C(c1ccc(Nc2nc3ccccc3s2)cc1)n1cncn1` (stereo not drawn), the figures for the Z-AUC in assay [1], in assay [1] (setting [2]) and in assay [1] (measured here: PEO4 Z-AUC) were 0.298 (inactive), 0.98 and 0.959, respectively.

Consider `c1ccc(-c2ccc(CNc3nc(-c4ccccn4)nnc3-c3ccccc3)cc2)cc1`, for which the Z-AUC was -1.09 (inactive) in assay [1], -0.646 in assay [1] (setting [2]) and -0.501 in assay [1] (measured here: PEO4 Z-AUC).

Turning to `CC(C)(C)Sc1c(CC(C)(C)C(=O)O)n(Cc2ccc(Cl)cc2)c2ccc(OCc3ccc4ccccc4n3)cc12`, the Z-AUC in assay [1] is 1.37 (inactive); in assay [1] (setting [2]) it was 0.865; in assay [1] (measured here: PEO4 Z-AUC) it was 0.962.

As to `COC1C(OC(=O)/C=C/C=C/C=C/C=C/C(=O)O)CCC2(CO2)C1C1(C)OC1CC=C(C)C` (stereo not drawn), the Potency in the assay with 7G8 is 5.6 nM (active).

As to `Nc1nccc(-c2c(-c3ccc(F)cc3)ncn2C2CCCCC2)n1`, the Z-AUC was -0.78 (inactive) in assay [1], 1.09 in assay [1] (setting [2]) and 0.204 in assay [1] (measured here: PEO4 Z-AUC).

For the molecule `CC#C[C@@H](CC(=O)O)c1ccc(OCc2cccc(-c3ccc(C(F)(F)F)cc3)c2)cc1`, the Z-AUC is 0.0821 (inactive) in assay [1], 0.579 in assay [1] (setting [2]) and 0.882 in assay [1] (measured here: PEO4 Z-AUC).

For `Cn1ncc(Cl)c1-c1cc(C(=O)NC(CN)Cc2ccc(F)c(F)c2)oc1Cl` (stereo not drawn), the Z-AUC is 0.713 (inactive) in assay [1], 0.319 in assay [1] (setting [2]) and 0.353 in assay [1] (measured here: PEO4 Z-AUC).

With `Cc1cccc(-c2[nH]ncc2-c2ccc(F)c(-c3cnn(CCO)c3)c2)n1`, the Z-AUC in assay [1] is 0.705 (inactive); in assay [1] (setting [2]), 0.508; in assay [1] (measured here: PEO4 Z-AUC), 1.13.

Regarding `O=C(CCl)Nc1cccc(NC2=NS(=O)(=O)c3ccccc32)c1`, the Z-AUC is -0.599 (inactive) in assay [1], -0.67 in assay [1] (setting [2]) and -0.526 in assay [1] (measured here: PEO4 Z-AUC).
